Data taken from ChEMBL document CHEMBL3433997, “St. Jude Leishmania screening dataset” (2016).

Target: Solute carrier family 2, facilitated glucose transporter member 1 (Homo sapiens) (UniProt P11166)
Assay: ST_JUDE_LEISH: Cytotoxicity at 2uM final concentration against transgenic Leishmania Mexicana promastigotes LmGLUT1 that are glucose transport deficient and complemented with the human glucose transporter GLUT1. Activity is measured by DNA content using SYBR green in vitro
Format: functional

Solute carrier family 2, facilitated glucose transporter member 1 (Homo sapiens), sequence (P11166 whole entry): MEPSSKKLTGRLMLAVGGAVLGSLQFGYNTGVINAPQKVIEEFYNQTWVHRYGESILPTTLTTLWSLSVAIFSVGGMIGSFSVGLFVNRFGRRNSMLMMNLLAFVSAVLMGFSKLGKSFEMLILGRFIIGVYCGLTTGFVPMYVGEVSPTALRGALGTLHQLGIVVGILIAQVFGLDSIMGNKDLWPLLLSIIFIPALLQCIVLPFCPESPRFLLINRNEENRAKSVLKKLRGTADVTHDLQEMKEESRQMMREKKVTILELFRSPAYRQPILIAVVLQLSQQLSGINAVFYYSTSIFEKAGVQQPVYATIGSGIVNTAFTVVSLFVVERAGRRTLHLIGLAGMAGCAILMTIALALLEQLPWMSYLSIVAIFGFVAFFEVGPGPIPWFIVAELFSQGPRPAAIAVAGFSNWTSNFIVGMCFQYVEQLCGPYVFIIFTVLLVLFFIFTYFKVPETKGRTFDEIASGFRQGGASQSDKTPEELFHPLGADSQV

| Compound | inhibition |
| --- | --- |
| N#Cc1cccc(Nc2nccc(Nc3ccc(Oc4ccccc4)cc3)n2)c1 | 6.87% |
| CCn1c(-c2nonc2N)nc2c(-c3cccc(NC(=O)Nc4cccc(C(F)(F)F)c4)c3)ncc(OCCCN)c21 | 2.47% |
| CC(=NNC(=N)N)c1ccc2c(ccc3ccccc32)c1 | 2.47% |
| CCc1cc(-c2onc(C)c2-c2cc3ccccc3o2)c(O)cc1OC | 1.25% |
| O=C1CCCN1CCCNCc1cccc(-c2ccc(-c3nc4cc(C(F)(F)F)ccc4[nH]3)cc2)c1 | 13.5% |
| O=C(/C=C/c1ccc(Cl)c(Cl)c1)NCCCCCN1CCC(NC(=O)Nc2cc(Cl)nc(Cl)c2)CC1 | 1.28% |
| N=C(N)NCCN(Cc1ccccc1)c1ccccc1 | 2.42% |
| COc1ccc2nccc([C@@H](O)CN3CCC(NC(=O)C(c4ccsc4)N4CCN(c5ccccc5OC)CC4)CC3)c2c1 (stereo not given in full) | 1.93% |
| CS(=O)(=O)N1CC2(CCN(CCC(NC(=O)/C=C/c3ccccc3)c3ccc(Cl)c(Cl)c3)CC2)c2ccccc21 (stereo not given) | 2.11% |
| CC[C@H](C)CNC(=O)c1cncc(-c2cccc(CNCCCc3ccccc3)c2)c1 | 4.76% |
| CC(=O)Oc1ccc(C(=O)Oc2ccccc2C#CC#N)cc1OC(C)=O | -2.02% |
| COc1ccc2nccc([C@@H](O)CN3CCC(NCc4ccc5c(c4)N(C)C(=O)CO5)CC3)c2c1 | 0.27% |
| Cc1c(CC(=O)NCCC2CCN(CCCCCNC(=O)/C=C/c3ccc(Cl)c(Cl)c3)CC2)sc2ccc(Cl)cc12 | 4.42% |
| Cc1cccc2nc(-c3cccc(-c4cccc(NC(=O)c5csnn5)c4)c3)[nH]c12 | 4.92% |
| CN(C)C(=O)O[C@@H]1CN[C@H](C#Cc2cc3ncnc(Nc4ccc5c(cnn5Cc5cccc(F)c5)c4)c3s2)C1 | 10.1% |
| CCN(CC)CCCN(CCCN(CC)CC)c1cc(C)nc(Nc2ccc3cc(Br)ccc3c2)n1 | 1.34% |
| CC(C)(C)c1ccc(NC(=O)c2cccc(CN3CCCN(CC4CCCCC4)CC3)c2)cc1 | 3.24% |
| Cc1cccc2nc(-c3cccc(-c4cccc(NC(=O)c5ccncc5)c4)c3)[nH]c12 | 3.32% |
| COCCN1CCC(NCC(C)(C)c2nc(-c3ccc(Cl)c(O)c3)c(-c3ccncc3)[nH]2)CC1 | 4.86% |
| CN(CC(=O)Nc1ccc(F)c(F)c1F)c1ncnc2sc(-c3ccccc3)cc12 | 3.92% |

| Compound | inhibition |
| --- | --- |
| Cc1cccc2nc(-c3ccc(-c4ccc(NC(=O)Nc5ccc(F)c(F)c5F)cc4)cc3)[nH]c12 | 8.48% |
| O=C(Nc1ccc(Cl)cc1F)N[C@H]1CCN(CCCCCNC(=O)C2CC2c2ccc(Cl)c(Cl)c2)C1 (stereo not given in full) | 8.35% |
| CC(C)NCc1cccc(-c2ccc(-c3nc4cc(C(F)(F)F)ccc4[nH]3)cc2)c1 | 7.38% |
| CCOC(=O)c1ccc(NCc2ccccn2)cc1 | 3.11% |
| COc1cc(F)c2ncc(C#N)c(CCN3CCC(NCc4ccc5c(c4)OCCO5)CC3)c2c1 | 91.3% |
| CC(C)(C)c1ccc(CN2CCC(CNC(=O)c3cc(-c4ccccc4Cl)cs3)C2)cc1 (stereo not given) | 0.49% |
| CC1CN(Cc2ccccc2)CCN1c1ccc(NC(=O)c2ccc(F)cc2)cc1 (stereo not given) | -1.05% |
| Cc1[nH]c(CNCCCNc2cc(=O)c3ccccc3[nH]2)c(Br)c1Br | 0.62% |
| O=C1c2ccccc2C(=O)N1CCOc1c(Br)cc(Br)cc1CNCCCNc1cc(=O)c2ccccc2[nH]1 | 2.28% |
| Oc1ccc2ccccc2c1C=NNc1nc(=Nc2ccccc2)nc(N2CCOCC2)[nH]1 | 4.21% |
| CCCCCN1CCC(NC(=O)c2ccc(C(=O)Nc3ccc(C(C)C)cc3)cc2)CC1 | -0.86% |
| Fc1cccc(COc2ccc(Nc3ncnc4ccc(C#C[C@H]5CCCN5)cc34)cc2Cl)c1 | 1.39% |
| N#Cc1cccc(NC(=O)Nc2ccc(-c3csc(-c4nc5ccccc5[nH]4)c3)cc2)c1 | 7.99% |
| COC(=O)CCCCCOc1cc(Cc2cnc(N)nc2N)cc(OC)c1OC | -0.5% |
| CCCCOc1ccccc1C(=O)NCc1csc(-c2ccccc2)n1 | -0.31% |
| COc1c(C2CCN(CCCCNC(=O)c3cc(-c4ccc(Cl)cc4)oc3C)CC2)ccc2c1CCCC2 | 9.04% |
| Clc1ccc2c(NN=Cc3ccco3)ccnc2c1 | 3.59% |
| CCc1sc(CN(CCCNc2cc(=O)c3ccccc3[nH]2)Cc2sc(CC)c(Br)c2-c2ccsc2)c(-c2ccsc2)c1Br | 3.98% |
| CC(C)N1CCC(N(Cc2ccc(-c3ccc(C(F)(F)F)cc3)cc2)C(=O)Cn2c(CCc3cccc(F)c3F)nc(=O)c3cccnc32)CC1 | 2.74% |
| O=C(NCCCN1CCN(c2cccc(Cl)c2)CC1)c1ccc(-c2nc3cc(Cl)c(Cl)cc3[nH]2)c(F)c1 | 3.57% |
